# Laboratory results taken from the supplement of paper PMC4466140.
# B1: unnamed (peptide)
# chain: AAAPKHAPPPVPNET
# B2: unnamed (peptide)
# chain: APKHAPPPVPNETDN
# B3: unnamed (peptide)
# chain: FIRKRAPTPPAPSRS
# Target: AgAbp1
# Test: SPOT peptide array binding signal intensity (averaged, normalized) (arbitrary units (background-subtracted, floor 0; scale differs between SH3 domains)); higher = stronger binding of the SH3 domain to the peptide
# Outline: (§1)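 Detection of bound protein relied on anti-GST antibody, an HRP anti-mouse secondary and luminol, with imaging and quantification in Genespotter. The bound protein was GST-fused SH3 domains from four yeast species, incubated at 10 μg/ml overnight at 4°C in TBS-based blocking buffer on cellulose membranes carrying synthetic 15-mer peptides with cysteines replaced by serines. Binding signal is normalized, background-subtracted spot intensity averaged over replicates, in arbitrary units that differ between domains.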
row,Binder,SPOT peptide array binding signal intensity
1,B1,≤ 0
2,B2,≤ 0
3,B3,948

# Target: AgBbc1
# Test: as above
# Outline: as §1
row,Binder,SPOT peptide array binding signal intensity
1,B1,≤ 0
2,B2,≤ 0
3,B3,334

# Target: AgBem1-D1
# Test: as above
# Outline: as §1
row,Binder,SPOT peptide array binding signal intensity
1,B1,≤ 0
2,B2,≤ 0
3,B3,340

# Target: AgBzz1-D1
# Test: as above
# Outline: as §1
row,Binder,SPOT peptide array binding signal intensity
1,B1,96
2,B2,72
3,B3,224

# Target: AgBzz1-D2
# Test: as above
# Outline: as §1
row,Binder,SPOT peptide array binding signal intensity
1,B1,≤ 0
2,B2,≤ 0
3,B3,120

# Target: AgCyk3
# Test: as above
# Outline: as §1
row,Binder,SPOT peptide array binding signal intensity
1,B1,≤ 0
2,B2,≤ 0
3,B3,1

# Target: AgFus1
# Test: as above
# Outline: as §1
row,Binder,SPOT peptide array binding signal intensity
1,B1,≤ 0
2,B2,≤ 0
3,B3,203

# Target: AgHof1
# Test: as above
# Outline: as §1
row,Binder,SPOT peptide array binding signal intensity
1,B1,≤ 0
2,B2,≤ 0
3,B3,65.2

# Target: AgHse1
# Test: as above
# Outline: as §1
row,Binder,SPOT peptide array binding signal intensity
1,B1,≤ 0
2,B2,≤ 0
3,B3,312

# Target: AgLsb1
# Test: as above
# Outline: as §1
row,Binder,SPOT peptide array binding signal intensity
1,B1,≤ 0
2,B2,≤ 0
3,B3,1090

# Target: AgLsb4
# Test: as above
# Outline: as §1
row,Binder,SPOT peptide array binding signal intensity
1,B1,≤ 0
2,B2,≤ 0
3,B3,60

# Target: AgMyo5
# Test: as above
# Outline: as §1
row,Binder,SPOT peptide array binding signal intensity
1,B1,2020
2,B2,1790
3,B3,1.75

# Target: AgNbp2
# Test: as above
# Outline: as §1
row,Binder,SPOT peptide array binding signal intensity
1,B1,≤ 0
2,B2,≤ 0
3,B3,1060

# Target: AgRvs167
# Test: as above
# Outline: as §1
row,Binder,SPOT peptide array binding signal intensity
1,B1,≤ 0
2,B2,≤ 0
3,B3,5.67

# Target: AgSho1
# Test: as above
# Outline: as §1
row,Binder,SPOT peptide array binding signal intensity
1,B1,≤ 0
2,B2,≤ 0
3,B3,14

# Target: AgSla1-D1-D2
# Test: as above
# Outline: as §1
row,Binder,SPOT peptide array binding signal intensity
1,B1,≤ 0
2,B2,≤ 0
3,B3,196

# Target: AgSla1-D3
# Test: as above
# Outline: as §1
row,Binder,SPOT peptide array binding signal intensity
1,B1,11
2,B2,2.5
3,B3,23.2

# Target: CaAbp1-D1
# Test: as above
# Outline: as §1
row,Binder,SPOT peptide array binding signal intensity
1,B1,≤ 0
2,B2,≤ 0
3,B3,2450

# Target: CaAbp1-D2
# Test: as above
# Outline: as §1
row,Binder,SPOT peptide array binding signal intensity
1,B1,≤ 0
2,B2,≤ 0
3,B3,734

# Target: CaBbc1
# Test: as above
# Outline: as §1
row,Binder,SPOT peptide array binding signal intensity
1,B1,≤ 0
2,B2,0.25
3,B3,641

# Target: CaBem1-D1
# Test: as above
# Outline: as §1
row,Binder,SPOT peptide array binding signal intensity
1,B1,≤ 0
2,B2,≤ 0
3,B3,813

# Target: CaBzz1-D1
# Test: as above
# Outline: as §1
row,Binder,SPOT peptide array binding signal intensity
1,B1,1240
2,B2,992
3,B3,1840

# Target: CaBzz1-D2
# Test: as above
# Outline: as §1
row,Binder,SPOT peptide array binding signal intensity
1,B1,66.8
2,B2,115
3,B3,4040

# Target: CaCyk3
# Test: as above
# Outline: as §1
row,Binder,SPOT peptide array binding signal intensity
1,B1,≤ 0
2,B2,≤ 0
3,B3,19.5

# Target: CaFus1
# Test: as above
# Outline: as §1
row,Binder,SPOT peptide array binding signal intensity
1,B1,≤ 0
2,B2,≤ 0
3,B3,334

# Target: CaHof1
# Test: as above
# Outline: as §1
row,Binder,SPOT peptide array binding signal intensity
1,B1,≤ 0
2,B2,≤ 0
3,B3,0.5

# Target: CaHse1
# Test: as above
# Outline: as §1
row,Binder,SPOT peptide array binding signal intensity
1,B1,≤ 0
2,B2,1.75
3,B3,10.8

# Target: CaLsb1
# Test: as above
# Outline: as §1
row,Binder,SPOT peptide array binding signal intensity
1,B1,≤ 0
2,B2,≤ 0
3,B3,167

# Target: CaLsb4
# Test: as above
# Outline: as §1
row,Binder,SPOT peptide array binding signal intensity
1,B1,≤ 0
2,B2,≤ 0
3,B3,198

# Target: CaMyo5
# Test: as above
# Outline: as §1
row,Binder,SPOT peptide array binding signal intensity
1,B1,795
2,B2,110
3,B3,12.8

# Target: CaNbp2
# Test: as above
# Outline: as §1
row,Binder,SPOT peptide array binding signal intensity
1,B1,≤ 0
2,B2,≤ 0
3,B3,415

# Target: CaRvs167
# Test: as above
# Outline: as §1
row,Binder,SPOT peptide array binding signal intensity
1,B1,≤ 0
2,B2,≤ 0
3,B3,38.7

# Target: CaRvs167-3
# Test: as above
# Outline: as §1
row,Binder,SPOT peptide array binding signal intensity
1,B1,0.5
2,B2,≤ 0
3,B3,40.8

# Target: CaSho1
# Test: as above
# Outline: as §1
row,Binder,SPOT peptide array binding signal intensity
1,B1,≤ 0
2,B2,≤ 0
3,B3,158

# Target: CaSla1-D1-D2
# Test: as above
# Outline: as §1
row,Binder,SPOT peptide array binding signal intensity
1,B1,≤ 0
2,B2,≤ 0
3,B3,1780

# Target: CaSla1-D3
# Test: as above
# Outline: as §1
row,Binder,SPOT peptide array binding signal intensity
1,B1,≤ 0
2,B2,≤ 0
3,B3,7.75

# Target: ScAbp1
# Test: as above
# Outline: as §1
row,Binder,SPOT peptide array binding signal intensity
1,B1,≤ 0
2,B2,≤ 0
3,B3,256

# Target: ScBbc1
# Test: as above
# Outline: as §1
row,Binder,SPOT peptide array binding signal intensity
1,B1,≤ 0
2,B2,≤ 0
3,B3,99

# Target: ScBem1-D1
# Test: as above
# Outline: as §1
row,Binder,SPOT peptide array binding signal intensity
1,B1,≤ 0
2,B2,≤ 0
3,B3,27.5

# Target: ScBzz1-D1
# Test: as above
# Outline: as §1
row,Binder,SPOT peptide array binding signal intensity
1,B1,413
2,B2,618
3,B3,160

# Target: ScBzz1-D2
# Test: as above
# Outline: as §1
row,Binder,SPOT peptide array binding signal intensity
1,B1,≤ 0
2,B2,≤ 0
3,B3,53

# Target: ScCyk3
# Test: as above
# Outline: as §1
row,Binder,SPOT peptide array binding signal intensity
1,B1,≤ 0
2,B2,≤ 0
3,B3,46

# Target: ScFus1
# Test: as above
# Outline: as §1
row,Binder,SPOT peptide array binding signal intensity
1,B1,≤ 0
2,B2,≤ 0
3,B3,84.5

# Target: ScHof1
# Test: as above
# Outline: as §1
row,Binder,SPOT peptide array binding signal intensity
1,B1,≤ 0
2,B2,≤ 0
3,B3,5.25

# Target: ScHse1
# Test: as above
# Outline: as §1
row,Binder,SPOT peptide array binding signal intensity
1,B1,≤ 0
2,B2,≤ 0
3,B3,922

# Target: ScLsb1
# Test: as above
# Outline: as §1
row,Binder,SPOT peptide array binding signal intensity
1,B1,≤ 0
2,B2,≤ 0
3,B3,224

# Target: ScLsb2
# Test: as above
# Outline: as §1
row,Binder,SPOT peptide array binding signal intensity
1,B1,≤ 0
2,B2,≤ 0
3,B3,313

# Target: ScLsb3
# Test: as above
# Outline: as §1
row,Binder,SPOT peptide array binding signal intensity
1,B1,≤ 0
2,B2,≤ 0
3,B3,432

# Target: ScLsb4
# Test: as above
# Outline: as §1
row,Binder,SPOT peptide array binding signal intensity
1,B1,≤ 0
2,B2,≤ 0
3,B3,26

# Target: ScMyo3
# Test: as above
# Outline: as §1
row,Binder,SPOT peptide array binding signal intensity
1,B1,1370
2,B2,1380
3,B3,22

# Target: ScMyo5
# Test: as above
# Outline: as §1
row,Binder,SPOT peptide array binding signal intensity
1,B1,1840
2,B2,1230
3,B3,20.8

# Target: ScNbp2
# Test: as above
# Outline: as §1
row,Binder,SPOT peptide array binding signal intensity
1,B1,≤ 0
2,B2,≤ 0
3,B3,2260

# Target: ScPex13
# Test: as above
# Outline: as §1
row,Binder,SPOT peptide array binding signal intensity
1,B1,≤ 0
2,B2,≤ 0
3,B3,156

# Target: ScRvs167
# Test: as above
# Outline: as §1
row,Binder,SPOT peptide array binding signal intensity
1,B1,0.167
2,B2,≤ 0
3,B3,613

# Target: ScSho1
# Test: as above
# Outline: as §1
row,Binder,SPOT peptide array binding signal intensity
1,B1,≤ 0
2,B2,≤ 0
3,B3,866

# Target: ScSla1-D1-D2
# Test: as above
# Outline: as §1
row,Binder,SPOT peptide array binding signal intensity
1,B1,≤ 0
2,B2,≤ 0
3,B3,2370

# Target: ScSla1-D3
# Test: as above
# Outline: as §1
row,Binder,SPOT peptide array binding signal intensity
1,B1,≤ 0
2,B2,≤ 0
3,B3,29.8

# Target: SpAbp1-D1
# Test: as above
# Outline: as §1
row,Binder,SPOT peptide array binding signal intensity
1,B1,≤ 0
2,B2,≤ 0
3,B3,342

# Target: SpBbc1
# Test: as above
# Outline: as §1
row,Binder,SPOT peptide array binding signal intensity
1,B1,1.5
2,B2,≤ 0
3,B3,6.5

# Target: SpBzz1-D1
# Test: as above
# Outline: as §1
row,Binder,SPOT peptide array binding signal intensity
1,B1,≤ 0
2,B2,≤ 0
3,B3,770

# Target: SpBzz1-D2
# Test: as above
# Outline: as §1
row,Binder,SPOT peptide array binding signal intensity
1,B1,≤ 0
2,B3,200

# Target: SpCyk3
# Test: as above
# Outline: as §1
row,Binder,SPOT peptide array binding signal intensity
1,B1,≤ 0
2,B3,2

# Target: SpHof1
# Test: as above
# Outline: as §1
row,Binder,SPOT peptide array binding signal intensity
1,B1,≤ 0
2,B3,116

# Target: SpHof1-2
# Test: as above
# Outline: as §1
row,Binder,SPOT peptide array binding signal intensity
1,B1,≤ 0
2,B3,10.5

# Target: SpHof1-3
# Test: as above
# Outline: as §1
row,Binder,SPOT peptide array binding signal intensity
1,B1,5.75
2,B3,567

# Target: SpHse1
# Test: as above
# Outline: as §1
row,Binder,SPOT peptide array binding signal intensity
1,B1,58.8
2,B3,377

# Target: SpLsb1
# Test: as above
# Outline: as §1
row,Binder,SPOT peptide array binding signal intensity
1,B1,≤ 0
2,B3,556

# Target: SpLsb4
# Test: as above
# Outline: as §1
row,Binder,SPOT peptide array binding signal intensity
1,B1,≤ 0
2,B3,1130

# Target: SpMyo1
# Test: as above
# Outline: as §1
row,Binder,SPOT peptide array binding signal intensity
1,B1,1720
2,B3,24.5

# Target: SpNbp2
# Test: as above
# Outline: as §1
row,Binder,SPOT peptide array binding signal intensity
1,B1,≤ 0
2,B3,75

# Target: SpPex13
# Test: as above
# Outline: as §1
row,Binder,SPOT peptide array binding signal intensity
1,B1,≤ 0
2,B3,33

# Target: SpRvs167
# Test: as above
# Outline: as §1
row,Binder,SPOT peptide array binding signal intensity
1,B1,≤ 0
2,B3,293

# Target: SpSla1-D1-D2
# Test: as above
# Outline: as §1
row,Binder,SPOT peptide array binding signal intensity
1,B1,≤ 0
2,B3,19

# Target: SpSla1-D3
# Test: as above
# Outline: as §1
row,Binder,SPOT peptide array binding signal intensity
1,B1,≤ 0
2,B3,4
